SARS PLpro yeast: qHTS of Yeast-based Assay for SARS-CoV PLP; S. cerevisiae expressing SARS-CoV PLpro, growth rescue; Potency, µM (series often up to 32.9 µM), without a hit: top-dose activity, positive = growth rescue, most hits filed as activators; 330,000 compounds, 0.19% hits; AID 485353, 2010; calls by dose curve; further: potency means the concentration at half of the fitted maximal effect; 0% is about no effect; nearly all actives have a fitted effect of over 55% in size
Pf growth 48h: Primary qHTS for delayed death inhibitors of the malarial parasite plastid, 48 hour incubation | 310,000 compounds, 5.9% hits | P. falciparum luciferase growth in erythrocytes, 48 h | Potency, µM (series often up to 28.7 µM), for the others: at the top dose activity change, negative = inhibition, most hits filed as inhibitors | AID 504832, 2011; further: potency means the concentration at half of the fitted maximal effect; on the % scale 0 is the no-effect control and ±100 the full control effect
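First compound was added to culture medium, then infected red cells at 0.1% parasitemia and 2% hematocrit (final). After incubation at 37 C under 5% CO2, luciferase detection reagent was dispensed and light output recorded.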
CHX counter: Cycloheximide Counterscreen for Small Molecule Inhibitors of Shiga Toxin | cell reporter, cycloheximide protein synthesis inhibition counterscreen | max response, % | 300,000 compounds, 12% hits | AID 2314, 2010; in the data active means max response mostly above about 13%, no sharp cut-off; inactive means mostly below about 14%; further: read at 38.3 µM for the half of the compounds with a filed dose; 0% is about no effect
Pf growth 96h: Primary qHTS for delayed death inhibitors of the malarial parasite plastid, 96 hour incubation. 320,000 compounds, 6.9% hits. P. falciparum luciferase reporter growth, 96 h. Potency, µM (top dose mostly 28.7 µM), for the others: at the highest dose activity change, negative = inhibition, hits mostly inhibitors; further: potency means the concentration at half of the fitted maximal effect; on the % scale 0 is the no-effect control and ±100 the full control effect
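Two-generation exposure (96 h) targets delayed-death phenotype. Reporter parasites carrying integrated firefly luciferase, in red cells at 2% hematocrit and 0.05% parasitemia final, kept at 37 C, 5% CO2; luminescence loss indicates inhibition.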
Shiga toxin inh: A qHTS for Small Molecule Inhibitors of Shiga Toxin | Vero cells, Shiga toxin protein synthesis inhibition reporter | inhibition, % at 38.7 µM | 290,000 compounds, 9.2% hits | AID 2315, 2010; in the data active means inhibition mostly above about 28%, no sharp cut-off; inactive means mostly below about 43%; further: 0% is about no effect
AMA1 RON2 block: qHTS for Inhibitors of AMA1-RON; Towards Development of Antimalarial Drug Lead: Primary Screen | Plasmodium falciparum AMA1 (3D7) - RON2 peptide interaction | AlphaScreen AMA1-biotinylated RON2 peptide binding | Potency, µM (titrated, usually from 58.2 µM), without a hit: at the highest dose activity change, negative = inhibition, most hits filed as inhibitors | 360,000 compounds, 0.2% hits;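 further: potency means the concentration at half of the fitted maximal effect; 0% = vehicle wells and -100% = peptide control; nearly all actives have a fitted effect of over 45% in size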
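AMA1 (3D7) with his tag at 25 nM final met compounds first, then biotinylated RON2 peptide at 25 nM; detection used donor plus acceptor beads, 10 µg/mL apiece, read by AlphaScreen after 30 min at room temperature.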
An asterisk follows results filed as active; ? = inconclusive; · = no result given; [ ] = remark or other dose. Sampled rows, rich in hits. Any-hit rate of the full collection: about 19%. Unless noted, the call rests on the fitted dose curve; in most records, active means well fitted curve in the direction sought with a large enough effect; inconclusive means small, poorly fitted or top-dose-only effect, or another doubt; inactive means no such curve, though single readings can be large; an effect the other way counts as inactive or inconclusive.

SMILES | SARS PLpro yeast | Pf growth 48h | CHX counter | Pf growth 96h | Shiga toxin inh | AMA1 RON2 block
O=C(CSc1nnc(COc2ccc(F)cc2)o1)N1CCCCC1 | -0.4% | 25.0% | -4.2 | -25.3% | -3.6 | 2.2%
COc1ccc(NC(=S)N/C(=N/S(=O)(=O)c2ccc(C)cc2)c2ccccc2)cc1 | 4.7% | 153.5% | 34.1* | 42.5% | 60.8* | 6.5%
Cc1cc(NC(=O)c2ccc3c(c2)C(=O)N(CC(C)C)C3=O)no1 | -0.7% | 23.7% | 4.0 | 136.5% | 40.4 | 3.4%
COCc1nnc(NC(C)=O)s1 | -0.3% | 39.6% | 0.9 | 57.8% | -20.2 | -14.9%
O=C(NCCSc1ccccc1)c1cncc(Br)c1 | -17.8% | · | 33.0* | 62.9% | 11.3 | 5.1%
CCOc1ccc(N2C(=O)c3cccnc3C2Nc2ccc(Cl)cc2)cc1 (centres undefined) | 2.9% | ? | 1.7 | 0.0% | -1.1 | -2.4%
C#CCNC(=O)C1=C[C@@H](C2CCCCC2)C[C@@H](OCCCCO)O1 | -0.4% | ? | 14.5* | ? | 26.5 | 22.0%
Cc1ccc(Nc2nnc(-c3ccncc3)s2)c(Br)c1 | -91.4% | ? | 27.5* | ? | 25.8 | 4.4%
CN(C)Cc1csc(Nc2ccc(C(=O)c3ccccc3)cc2)n1 | · | · | · | · | · | 16.7%
COC(=O)c1ccc(N2CCOCC2)c(NC(=O)Nc2cccc(OC)c2)c1 | 7.2% | 4.3% | -3.1 | -31.1% | -9.9 | 7.8%
NC(=O)C(C1=CCCCC1)c1ccccc1 (centres undefined) | · | · | · | · | · | 2.8%
Cc1ccc(S(=O)(=O)c2c(CO)c(-c3ccccc3)nn2C)cc1 | 0.2% | 6.4% | -4.7 | 16.2% | -16.7 | -3.1%
CC(C)CCNC(=O)CCSCCC(=O)NCCC(C)C | 5.0% | -14.3% | 1.2 | 15.6% | 14.9 | 16.3%
CN(C)/C=C/C(=O)c1ccc(Br)cc1 | -3.5% | 27.5% | 26.0* | 0.0% | 60.8* | 16.6%
Cc1ccc(-n2c3c(c(=O)[nH]c2=O)C(C(F)(F)F)(C(F)(F)F)NC(=O)N3)cc1 | -1.4% | 40.0% | 10.0 | 29.9% | -9.6 | 37.7%
O=c1c(-c2ccc(Cl)cc2)coc2c(CN3CCCCC3)c(O)ccc12 | 5.9% | 2.94µM* | 5.4 | -25.6% | 16.8 | 2.9%
Cc1ccc(NC(=O)c2cc(-c3ccc(F)cc3)on2)cc1C | 0.5% | 21.7% | 20.3* | ? | 35.1 | -4.4%
CC(=O)Nc1ccc(C(=O)OCC(=O)/C(C#N)=C(\C)N)cc1 | 1.3% | 38.0% | 25.0* | 46.5% | 16.4 | -1.0%
CC1(C(=O)NS(=O)(=O)c2ccccc2Cl)CCN1C(=O)c1cccc2ccccc12 (centres undefined) | · | · | · | · | · | -2.8%
Cc1cc(C(=O)COC(=O)CNC(=O)c2ccccc2)c(C)n1CC1CCCO1 (centres undefined) | 1.8% | 330.2% | 26.4* | 242.7% | 134.5* | 6.4%
O=c1c(-c2ccccc2)c(O)nc(SCCN2CCOCC2)n1-c1ccccc1 | -21.7% | -4.3% | -4.1 | 0.7% | 3.0 | 5.1%
CN(C)S(=O)(=O)c1ccc(N2CCCC2)c(C(=O)NCC2CCCCC2)c1 | -0.2% | 9.28µM* | -0.6 | ? | -16.7 | 2.9%
O=C(Nc1nccs1)c1cc(Cl)nc2ccccc12 | -1.2% | 37.9% | -1.2 | 20.6% | -2.3 | 32.1%
COc1ccccc1CNC(=O)c1cnccn1 | -5.9% | · | 1.5 | -9.2% | 1.2 | 11.4%
O=S(=O)(NCC(c1ccco1)N1CCCCC1)c1cccc(C(F)(F)F)c1 (centres undefined) | 0.6% | ? | · | 7.38µM* | · | -3.2%
SMILES | SARS PLpro yeast | Pf growth 48h | CHX counter | Pf growth 96h | Shiga toxin inh | AMA1 RON2 block
O=C(C[C@H]1C/C=C\CCC(=O)O[C@@H](c2ccccc2)CNC1=O)NCCO | 5.4% | · | · | · | · | 3.9%
CCCCOc1ccc(C(=O)NCC(=O)OCCCOC(=O)CNC(=O)c2ccc(OCCCC)cc2)cc1 | · | · | · | · | · | -6.2%
CCN(C(=O)C(C)Sc1nnc(-c2ccncc2)n1C)C1CCCCC1 (centres undefined) | 3.6% | · | · | · | · | -1.0%[11.6 µM]
CC1=Nc2cc(C(=O)N3CCCC3)ccc2Sc2ccc(C)cc21 | -1.4% | 9.28µM* | 11.6 | ? | 3.2 | -7.7%
CC1=C(C(=O)OC2CCCC2)C(c2ccc(C)o2)C2=C(CC(c3cccs3)CC2=O)N1 (centres undefined) | -3.8% | 9.28µM* | 7.6 | 10.3% | 25.2 | -5.9%
COc1ccc(NC(=O)c2ccc(-c3ccc(C)c4ccccc34)o2)cc1 | -9.9% | 36.1% | 13.9 | 36.7% | 35.5 | -17.7%
COc1ccc(N2C(=O)CC(N(CCc3ccc(S(N)(=O)=O)cc3)C(=S)Nc3ccccc3)C2=O)cc1 (centres undefined) | 3.7% | ? | -4.5 | ? | -2.6 | ?
CC1CC(C)CN(C(=O)/C(=C\c2ccccc2)c2ccccc2)C1 (centres undefined) | -8.0% | 1.85µM* | 8.3 | 93.2% | -7.0 | -7.8%
O=C1OCCN1N=Cc1ccco1 | · | · | · | · | · | -0.6%
O=C(CN1CCOCCOCCOCCOCC1)Nc1ccccc1 | -5.3% | 28.4% | 25.5* | 350.2% | 48.0* | 0.0%
Cc1ccc2cc(C(c3nnnn3C3CCCC3)N3CCN(c4ccc(F)cc4)CC3)c(=O)[nH]c2c1 (centres undefined) | 6.5% | 5.86µM* | 1.3 | -7.3% | 11.6 | -3.4%
COC(=O)c1ccn(CC(=O)NC2CCCCC2)n1 | 3.2% | 26.0% | -3.6 | 1.2% | -7.5 | 1.1%

Assay outcomes as filed in PubChem BioAssay.
